From PubChem BioAssay come the findings set out here.

Activity calls are given as the source filed them.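 Rule for the calls, unless noted: active = fluorescence slope after compound addition differing from the mean of all screened samples at 99.7% confidence, in either direction; inactive = the rest.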

Broadly, the inhibition is the drop in the measured response relative to a control, in per cent.

Assay [1] in a line: inhibitors of TNFa-induced NFkB p65 translocation, primary screen, imaging, HUVEC, MLSMR starter and 10KST1 sets (AID 438;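 active = inhibition above 20% together with a positive visual image hit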;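 note: compound added about 3h40 before a 20 min TNFalpha stimulation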;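 for inhibition: signal is the nuclear over cytoplasmic p65 intensity ratio per well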). The note with it: HUVEC TNFa-induced p65 nuclear translocation; cell count: measured here: nuclei count (cytotoxicity indicator), at 2.08 µM; inhibition: at 2 µM, stronger effect = higher value, 0% TNFa-plus-vehicle, 100% no-TNFa wells.
Assay [2] can be described thus: reduction of polyQ htt aggregates in cells – imaging, exon1htt(103Q)mCFP cells, high-content imaging, primary screen (AID 483;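 active = visual image review flags a hit and inhibition of aggregation exceeds 20%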;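 note: compound exposure lasted 3 days before fixation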;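 for nuclei count: percent of the per-plate median nuclei count of sample wells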). The note with it: exon1htt(103Q)mCFP cell line, aggregate imaging, at 2 µM; inhibition of aggregation: stronger effect = higher value; nuclei count: measured here: cell count, toxicity.
Assay [3] can be described thus: endothelial E-selectin expression blockers – imaging, HUVEC, immunofluorescence, MLSMR starter and 10KST1 sets, primary screen (AID 487;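 active = visually confirmed hit in the image check and inhibition above 20%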;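 for inhibition: signal is fraction of cell area covered by stained E-selectin grains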;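 for nuclei count: 100% = median nuclei count of all wells on the same plate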). The note with it: HUVEC TNFalpha-induced E-selectin immunofluorescence imaging, at 2 µM; inhibition: stronger effect = higher value; nuclei count: measured here: cell number, toxicity.
Assay [4] addresses Voltage-gated potassium channel subunit beta-2 (Rattus norvegicus) (UniProt P62483). Briefly: inhibitors of rat Kvbeta2 reductase activity – biochemical, NADPH fluorescence, primary screen (AID 622;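 active = fluorescence slope higher than the sample average by over 3 SD, cut at about -0.22 in these data, passing the limit was not always enough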;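 note: slope of raw intensity against log time taken from 70 to 1610 s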). The note with it: recombinant KvBeta, 4-cyanobenzaldehyde reduction, at 10 µM, stronger effect = higher value.
For assay [5] the target is unchanged. Briefly: enhancers of rat Kvbeta2 NADPH turnover – biochemical, NADPH fluorescence, primary screen (AID 623;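 active = NADPH fluorescence slope more negative than the mean of all samples by about 3 SD, 99.7% confidence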;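 note: fluorescence intensity change per second fitted from 20 to 320 s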). The note with it: Recombinant KvBeta, NADPH fluorescence decrease slope, 10 min; at 10 µM; stronger effect = lower value.
Assay [6] deals with Alpha-2C adrenergic receptor (Homo sapiens) (UniProt P18825). Briefly: compounds altering alpha2C-coupled GIRK flux – cell-based, HEK293 alpha2C/GIRK1/2, thallium flux, primary screen (AID 624).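 Note: slope of fluorescence ratio to pre-addition baseline per second over 15 to 24 s.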 The settings on record: thallium flux BTC fluorescence, at 10 µM, actives lie on both sides.
Alpha-2C adrenergic receptor (Homo sapiens), sequence (P18825 whole entry, looked up): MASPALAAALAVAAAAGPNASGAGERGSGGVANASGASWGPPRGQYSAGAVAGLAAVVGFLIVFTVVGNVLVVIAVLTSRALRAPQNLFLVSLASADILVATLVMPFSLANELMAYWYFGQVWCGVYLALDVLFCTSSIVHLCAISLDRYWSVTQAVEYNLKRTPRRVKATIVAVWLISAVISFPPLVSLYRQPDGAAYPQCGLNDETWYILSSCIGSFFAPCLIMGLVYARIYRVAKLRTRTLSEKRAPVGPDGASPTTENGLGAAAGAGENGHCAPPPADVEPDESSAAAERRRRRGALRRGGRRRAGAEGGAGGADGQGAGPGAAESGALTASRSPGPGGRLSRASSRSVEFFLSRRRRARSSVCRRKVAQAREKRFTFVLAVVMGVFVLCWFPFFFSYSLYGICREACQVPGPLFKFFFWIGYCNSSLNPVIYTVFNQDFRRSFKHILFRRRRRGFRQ
Assay [7] is described as follows: blockers of RIG-like receptor reporter activation – cell-based, Sendai virus stimulus, luciferase, 10K MLSCN set, TLR/RLR signaling modifier project, primary screen (AID 602276;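 active = inhibition at or above 50% at 10 µM; inactive = inhibition below 50%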;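 note: firefly luciferase from ISG56 promoter only with Renilla not read in this screen; 0% = Sendai virus plus DMSO and 100% = medium plus DMSO without virus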). The settings on record: HEK293 RL24 IRF3 luciferase reporter, at 10 µM, stronger effect = higher value.
Assay [8] is described as follows: TLR3 IRF3 reporter activation blockers – cell-based, poly I:C stimulus, luciferase, 10K MLSCN set, primary screen (AID 602277;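 active = inhibition of the reporter signal at or above 50%; inactive = inhibition below 50%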). The settings on record: HEK293-TLR3 RL24 IRF3 luciferase reporter, at 10 µM, stronger effect = higher value. Background: Reporter assays use an easily measured gene product as a stand-in for the process of interest.

Voltage-gated potassium channel subunit beta-2 (Rattus norvegicus), sequence (P62483 whole entry, looked up): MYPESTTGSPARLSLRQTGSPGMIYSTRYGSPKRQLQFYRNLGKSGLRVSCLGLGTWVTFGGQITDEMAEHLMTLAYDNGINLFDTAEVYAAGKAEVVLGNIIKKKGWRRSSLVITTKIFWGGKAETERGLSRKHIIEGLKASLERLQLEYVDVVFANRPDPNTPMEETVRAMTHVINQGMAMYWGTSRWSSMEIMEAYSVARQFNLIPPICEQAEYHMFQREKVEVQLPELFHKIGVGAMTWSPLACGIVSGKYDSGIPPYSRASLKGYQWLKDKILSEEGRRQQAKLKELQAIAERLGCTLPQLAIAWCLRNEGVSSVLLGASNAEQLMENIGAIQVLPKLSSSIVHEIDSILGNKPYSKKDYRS

Take `COc1ccc(/C=N/n2cc(-c3ccc(OC)cc3)nc2N)cc1`: in assay [1], the cell count is 351. In addition, the inhibition in assay [1] was 10.9% (inactive); in assay [3], 6.3% (inactive); in assay [7] it was 8.24% (inactive); in assay [8] it was 2.92% (inactive). Further, the inhibition of aggregation in assay [2] is 2.2% (inactive). Besides, the figures for the nuclei count in assay [2] and in assay [3] were 107% and 117%, respectively. Besides, the fluorescence slope in assay [4] is -0.246 (inactive). Further, the NADPH fluorescence slope in assay [5] was 1.1e-05 (inactive). Further, in assay [6], the slope is 0.00586 (inactive).
Turning to `CCc1cc2c(=O)n(C(C)C(=O)OC3CCCCC3)cnc2s1` (centres undefined), the cell count in assay [1] turned out to be 561. The inhibition in assay [1] was 0% (inactive); in assay [3], -73.8% (inactive); in assay [7], -49.6% (inactive); in assay [8], -101% (inactive). Moreover, in assay [2], the inhibition of aggregation is 32% (inactive). Also, the nuclei count in assay [2] stood at 114%; in assay [3] it was 103%. The fluorescence slope in assay [4] is -0.486 (inactive). Moreover, in assay [5], the NADPH fluorescence slope was -3.4e-05 (inactive). For the same compound, in assay [6], the slope is 0.00382 (inactive).
Turning to `CC1Cc2nc(SCC(=O)Nc3ccccc3F)n(C)c(=O)c2S1` (centres undefined), the cell count in assay [1] is 385. Moreover, the inhibition in assay [1] was 4.4% (inactive); in assay [3], -15% (inactive); in assay [7] it was 10.7% (inactive); in assay [8] it was 3.28% (inactive). Further, the inhibition of aggregation in assay [2] was -9.2% (inactive). The nuclei count amounted to 98.4% in assay [2] and 113% in assay [3]. The fluorescence slope in assay [4] is -0.505 (inactive). Also, in assay [5], the NADPH fluorescence slope was -2.1e-05 (inactive). In assay [6], the slope was 0.00529 (inactive).
Turning to `Cc1ccc(-n2nnnc2SCC(=O)c2cc(C)n(CC3CCCO3)c2C)cc1` (centres undefined), the cell count in assay [1] stood at 452. The inhibition in assay [1] is 6.3% (inactive); in assay [3], -52.2% (inactive); in assay [7], 15.1% (inactive); in assay [8], -0.555% (inactive). The inhibition of aggregation in assay [2] was -11.9% (inactive). Also, the nuclei count in assay [2] is 102%; in assay [3] it was 121%. The fluorescence slope in assay [4] was -0.437 (inactive). In addition, the NADPH fluorescence slope in assay [5] was 3.2e-05 (inactive). In assay [6], the slope was 0.00567 (inactive).
Consider `CCOc1ccc(N(CC(=O)NC2CCCCC2)S(=O)(=O)c2c(C)noc2C)cc1`, for which, in assay [1], the cell count was 710. In addition, the inhibition in assay [1] is -2.8% (inactive); in assay [3] it was -52.9% (inactive); in assay [7], -0.99% (inactive); in assay [8] it was 17.1% (inactive). The inhibition of aggregation in assay [2] was 33.7% (inactive). Besides, the nuclei count worked out at 117% in assay [2] and 112% in assay [3]. In addition, the fluorescence slope in assay [4] is -0.616 (inactive). Moreover, in assay [5], the NADPH fluorescence slope is -2.8e-05 (inactive). Also, the slope in assay [6] is 0.00737 (inactive).
For `CCOC(=O)Cn1nc(-c2ccc(Cl)cc2)cc1N`, the cell count in assay [1] came out at 285. For the same compound, the inhibition is 15.6% (inactive) in assay [1], -2.9% (inactive) in assay [3], -5.22% (inactive) in assay [7] and -25.8% (inactive) in assay [8]. In addition, the inhibition of aggregation in assay [2] was -12% (inactive). The nuclei count in assay [2] was found to be 99.9%; in assay [3], 111%. Further, the fluorescence slope in assay [4] was -0.501 (inactive). Besides, the NADPH fluorescence slope in assay [5] was -8.2e-05 (inactive). In addition, in assay [6], the slope is 0.00497 (inactive).
As for `O=C(CN1CCOCC1)N1CCCc2c1c(=O)oc1ccc(OCc3ccccc3)cc21`, the cell count in assay [1] turned out to be 427. The inhibition in assay [1] was 7.3% (inactive); in assay [3] it was -40.7% (inactive); in assay [7], -0.877% (inactive); in assay [8], 9.59% (inactive). Besides, the inhibition of aggregation in assay [2] is 5.6% (inactive). The nuclei count in assay [2] and in assay [3] was 109% throughout. The fluorescence slope in assay [4] was -0.589 (inactive). Also, the NADPH fluorescence slope in assay [5] is -4.6e-05 (inactive). Besides, in assay [6], the slope is 0.00267 (inactive).
On to `CC1(C)CC(=O)C(C#N)=C(NCCCO)C1`, for which the cell count in assay [1] came out at 471. Moreover, the inhibition is 5% (inactive) in assay [1], 42.4% (inactive) in assay [3], 11.1% (inactive) in assay [7] and 9.83% (inactive) in assay [8]. For the same compound, the inhibition of aggregation in assay [2] is -2.8% (inactive). Besides, the nuclei count in assay [2] was 98.2%; in assay [3] it was 109%. In assay [4], the fluorescence slope was -0.536 (inactive). The NADPH fluorescence slope in assay [5] was -3.8e-05 (inactive). Moreover, the slope in assay [6] was 0.00419 (inactive).
`C[C@@H]1C[C@H](O)c2cc(Cl)ccc2N1`: the cell count in assay [1] worked out at 404. Besides, the inhibition in assay [1] was -7.2% (inactive); in assay [3], -39.2% (inactive); in assay [7], 11% (inactive); in assay [8], 27.1% (inactive). Also, in assay [2], the inhibition of aggregation was 17.5% (inactive). Besides, the nuclei count in assay [2] is 97.5%; in assay [3], 114%. In addition, the fluorescence slope in assay [4] was -0.594 (inactive). The NADPH fluorescence slope in assay [5] was -1.8e-05 (inactive). In addition, in assay [6], the slope was 0.0061 (inactive).
`O=C(Cn1nnc(-c2cc(Cl)ccc2-n2cnnn2)n1)N1CCCc2ccccc21`: the cell count in assay [1] was determined as 574. Moreover, the inhibition in assay [1] was -2.1% (inactive); in assay [3] it was -13.8% (inactive); in assay [7], 17.3% (inactive); in assay [8], 23.2% (inactive). Moreover, the inhibition of aggregation in assay [2] is -3.1% (inactive). Also, the nuclei count in assay [2] came to 97.2%; in assay [3], 105%. Moreover, the fluorescence slope in assay [4] is -0.425 (inactive). The NADPH fluorescence slope in assay [5] is -0.000127 (inactive). Also, the slope in assay [6] was 0.00585 (inactive).
`Cc1ccc2c(C)nc(Nc3nc(CSc4nnnn4-c4ccccc4)cc(=O)[nH]3)nc2c1`: the cell count in assay [1] was 352. The inhibition in assay [1] was -3.8% (inactive); in assay [3], -54.7% (inactive); in assay [7] it was 8.72% (inactive); in assay [8], -4.56% (inactive). In addition, in assay [2], the inhibition of aggregation was -22.3% (inactive). Moreover, the values for the nuclei count in assay [2] and in assay [3] were 100% and 101%, respectively. Moreover, the fluorescence slope in assay [4] was -0.6 (inactive). Further, the NADPH fluorescence slope in assay [5] was -3.4e-05 (inactive). Moreover, the slope in assay [6] was 0.00691 (inactive).
On to `CC1CN(c2ccc(Oc3ccccc3)cc2)c2nc3c(c(=O)n(CC(N)=O)c(=O)n3C)n2C1` (centres undefined), for which, in assay [1], the cell count is 706. The inhibition in assay [1] was -12.4% (inactive); in assay [3] it was -15.8% (inactive); in assay [7], 9.73% (inactive); in assay [8], 22.4% (inactive). Moreover, the inhibition of aggregation in assay [2] was 4.2% (inactive). Further, the nuclei count in assay [2] is 106%; in assay [3] it was 93.4%. In assay [4], the fluorescence slope was -0.546 (inactive). Moreover, in assay [5], the NADPH fluorescence slope was -6.5e-05 (inactive). For the same compound, in assay [6], the slope is 0.00659 (inactive).
As for `O=C(CSc1nc(-c2ccco2)cc(C(F)(F)F)n1)NCCCn1ccnc1`, in assay [1], the cell count turned out to be 674. For the same compound, the inhibition in assay [1] was -1.9% (inactive); in assay [3], -43.1% (inactive); in assay [7], -4.59% (inactive); in assay [8] it was 13.6% (inactive). The inhibition of aggregation in assay [2] was 2.9% (inactive). The nuclei count in assay [2] came out at 119%; in assay [3], 113%. Also, the fluorescence slope in assay [4] is -0.537 (inactive). The NADPH fluorescence slope in assay [5] is 2.4e-05 (inactive). Moreover, the slope in assay [6] is 0.0076 (inactive).
In the case of `Fc1ccccc1C(c1nnnn1Cc1ccc2c(c1)OCO2)N1CCN(Cc2ccccc2)CC1` (centres undefined), the cell count in assay [1] was 324. For the same compound, the inhibition was -0.8% (inactive) in assay [1], 30.7% (inactive) in assay [3], -8.04% (inactive) in assay [7] and -3.59% (inactive) in assay [8]. The inhibition of aggregation in assay [2] was -2.5% (inactive). For the same compound, the nuclei count in assay [2] was found to be 112%; in assay [3] it was 108%. The fluorescence slope in assay [4] was -0.631 (inactive). In addition, the NADPH fluorescence slope in assay [5] is 1.1e-05 (inactive). Moreover, the slope in assay [6] was 0.00506 (inactive).
